# Measured values reported in the supplement of paper PMC6555819.
# System: PPARg:RXRa 270nM:90nM, anti-RXR (NR concentration 270 nM, RXRa partner concentration 90 nM)
# Experiment: PBM binding z-score (relative to random genomic background probes); higher = stronger binding; sequences stand for … in GC…GCGATTGACAGCGTAGAATGAAGG
# Procedure, shortened: (§1)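 Each nuclear receptor dimer, without ligand, was incubated for 1 h on custom Agilent 4×180K protein-binding microarrays. Binding was detected with antibodies against each partner (one per run), and scanned fluorescence was regression-normalized. The binding z-scores are referenced to random human genomic background probes.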
row,Sequence,PBM binding z-score
1,GGAACGAGGGCAAAGCTGATAGCATCTGTCGACG,1.78
2,CCTAGCAGGACAATCTGGGTCACTCAAGGCTTGA,2.26
3,CGAACGAGGGCATGAGTCGATAGCAAATGCCGAT,2.28
4,TAGCCTAGGTCATGCGGGCCAGTAAAGTGTCGGC,2.27
5,CGTTACGGGTCACTGACAGGTTATAGCATTTGGA,4.21
6,AGAATCAGGTTACCAAAGATCAGGGAAACGCTTG,1.19
7,CCTACTGGGCCAAAAAGGTCATCGATGCCGATAA,4.61
8,ATATGTACGTTAAGGGTCATTCAGGTTGGTTCGC,6.38
9,TCTCGGAGGATACGAAGGTCAGAGCTTTCCAGAG,1.23
10,TCATATAGGTAAAGGTGAAAGTGGAACGATATGA,4.97
11,CCTGCTAGGTCAATGGCCAGCTAAAGCAGCTCGC,2.65
12,TCGGACAGGTGAAGGTAACTCAGGTACGCAGTCG,1.57
13,TCATATAGGTAAAACGTGAAAGTCGGTGTGGTAA,4.34
14,GCAGACAGGTGAAACGCAGGTAACTCACGGTGGC,-0.183
15,CGTCCAAGGTCAGAGAGGTCAGGGAATGCCGAGT,4.53
16,GCTCGGAGGACAAGCTCAGAGCTTTGTCCGTAGA,-1.3
17,TGTAGTTGGTCACGGAGGTCACACACGACGGGTA,3.52
18,CAAACTAGGTCAAGAGGTCACAGTCCGCTTCCCG,8.35
19,CAAACTAGGTCAAGAGGTCGAAGTCCGCTTCCCG,7.41
20,GCCTACGGGTCAAAGGTTATAGCATGAATAGAAT,8.66

row,Sequence,PBM binding z-score
1,TAGCCTAGGTCATGGGCCAGCATACCACGCGAAC,3.53
2,CGAACTGGGTCATCCAGGACAGTGAATACATTGA,5.92
3,CCAGACAGGTGAAAGATAACTCAGTCTGGTACGC,1.47
4,CCTACTGGGCCATCAGGTCATTGTTATCAACGTT,3.66
5,CGAACTAGGACAAGGACAGTGAATCTCCGCACGC,0.612
6,CAGCCTAGGTCACGGCCAGTATAGGAGGAACGTT,4.44
7,TCATATAGGTAAATGCTAGGTGAAAGCCCGATCT,2.27
8,GCTCGGACGACAAGGTCAGAGCTTTGTCCGTAGA,0.343
9,CAAGCTAGGTCACGAAAGGTCAAAGTCGAATGAC,7.14
10,TAGGCTAGGTCATGGGCCAGTATACCACGCGAAC,4.24
11,GCAGACAGGTGAAACGCAGGTAAATCAGGGTGGC,-0.213
12,CCTTACGGGTCAAGGTTATTGCACGGGTGGTACG,4.63
13,ACTGACAGGTGATGAAGGTAACTCAGGCTATCAT,0.0848
14,CAAACTAGGTCATCGGAAGGTCAAAGTCCGCATG,7.35
15,CAAACTAGGTAACGAAAGGTCAAAGTCGAATGAC,6.42
16,TCTCGGAGGACCCGAAGGTCAGAGCTTTCCAGAG,1.18
17,AACACAGGGTCATCGTAGGCCAGAGTACGCACAG,5.7
18,AGAATGAGGTTATTAAGATCCGGGAATTGCGGTC,1.15
19,TCATATAGGTAAATGCTAGATGAAAGTCCGATCT,1.99
20,CCTGCTAGGTCATGGTAAGCTAATCTACAGTATG,2.64

# System: PPARg:RXRa 30nM:10nM, anti-RXR (NR concentration 30 nM, RXRa partner concentration 10 nM)
# Experiment: as above
# Procedure, shortened: as §1
row,Sequence,PBM binding z-score
1,GGAACGAGGGCAAAGCTGATAGCATCTGTCGACG,0.251
2,CCTAGCAGGACAATCTGGGTCACTCAAGGCTTGA,0.245
3,CGAACGAGGGCATGAGTCGATAGCAAATGCCGAT,0.37
4,TAGCCTAGGTCATGCGGGCCAGTAAAGTGTCGGC,-0.0823
5,CGTTACGGGTCACTGACAGGTTATAGCATTTGGA,1.79
6,AGAATCAGGTTACCAAAGATCAGGGAAACGCTTG,0.411
7,CCTACTGGGCCAAAAAGGTCATCGATGCCGATAA,2.07
8,ATATGTACGTTAAGGGTCATTCAGGTTGGTTCGC,4.9
9,TCTCGGAGGATACGAAGGTCAGAGCTTTCCAGAG,1.89
10,TCATATAGGTAAAGGTGAAAGTGGAACGATATGA,4.56
11,CCTGCTAGGTCAATGGCCAGCTAAAGCAGCTCGC,0.293
12,TCGGACAGGTGAAGGTAACTCAGGTACGCAGTCG,2.75
13,TCATATAGGTAAAACGTGAAAGTCGGTGTGGTAA,4.63
14,GCAGACAGGTGAAACGCAGGTAACTCACGGTGGC,-0.533
15,CGTCCAAGGTCAGAGAGGTCAGGGAATGCCGAGT,1.42
16,GCTCGGAGGACAAGCTCAGAGCTTTGTCCGTAGA,-1.5
17,TGTAGTTGGTCACGGAGGTCACACACGACGGGTA,1.51
18,CAAACTAGGTCAAGAGGTCACAGTCCGCTTCCCG,7.25
19,CAAACTAGGTCAAGAGGTCGAAGTCCGCTTCCCG,5.95
20,GCCTACGGGTCAAAGGTTATAGCATGAATAGAAT,7.8

row,Sequence,PBM binding z-score
1,TAGCCTAGGTCATGGGCCAGCATACCACGCGAAC,1.26
2,CGAACTGGGTCATCCAGGACAGTGAATACATTGA,3.5
3,CCAGACAGGTGAAAGATAACTCAGTCTGGTACGC,0.306
4,CCTACTGGGCCATCAGGTCATTGTTATCAACGTT,1.36
5,CGAACTAGGACAAGGACAGTGAATCTCCGCACGC,-0.234
6,CAGCCTAGGTCACGGCCAGTATAGGAGGAACGTT,1.29
7,TCATATAGGTAAATGCTAGGTGAAAGCCCGATCT,3.75
8,GCTCGGACGACAAGGTCAGAGCTTTGTCCGTAGA,-0.807
9,CAAGCTAGGTCACGAAAGGTCAAAGTCGAATGAC,4.23
10,TAGGCTAGGTCATGGGCCAGTATACCACGCGAAC,1.3
11,GCAGACAGGTGAAACGCAGGTAAATCAGGGTGGC,-0.632
12,CCTTACGGGTCAAGGTTATTGCACGGGTGGTACG,2.03
13,ACTGACAGGTGATGAAGGTAACTCAGGCTATCAT,0.0417
14,CAAACTAGGTCATCGGAAGGTCAAAGTCCGCATG,5.14
15,CAAACTAGGTAACGAAAGGTCAAAGTCGAATGAC,3.66
16,TCTCGGAGGACCCGAAGGTCAGAGCTTTCCAGAG,1.64
17,AACACAGGGTCATCGTAGGCCAGAGTACGCACAG,1.96
18,AGAATGAGGTTATTAAGATCCGGGAATTGCGGTC,0.0449
19,TCATATAGGTAAATGCTAGATGAAAGTCCGATCT,3.6
20,CCTGCTAGGTCATGGTAAGCTAATCTACAGTATG,0.993
